This is an account of results in PubChem BioAssay (NCATS).

“And” between values parts separate entries of the source, which are not always exact repeats. Equal values may be shown once. Results filed as inconclusive are left out. Some structures have more than one record in an assay (separate samples or runs), and their calls can disagree. The source made the active and inactive calls. Calls come from the whole dose curve; as a rule, active = well fitted cell-killing curve with a large enough effect; inconclusive = small, poorly fitted or top-dose-only effect, or effect the other way; inactive = no such curve, though single readings can be large or run the other way. Bridge positions count the residues as written; N and C are the ends. Square brackets hold non-standard residues; d marks the D form. Peptide text beside a SMILES is read from it. * marks the point of attachment. ξ: configuration not given here. Octanoyl(6-Me) = CCC(C)CCCCC(=O)*; ξThr(3R) = C[C@@H](O)C(N)C(=O)O; dDab = NCC[C@@H](N)C(=O)O; Dab = NCC[C@H](N)C(=O)O
Potency is the fitted concentration of half-maximal effect.

This experiment can be described thus: Viability qHTS for spleen associated tyrosine kinase inhibitor (SYKi) naive MV4-11 cells (AID 1963823). Note: nearly all actives have a fitted effect of over 40% in size. As to conditions: MV4-11 AML viability, CellTiter-Glo luminescence, 72 h; series mostly up to 45 µM; viability (% of control): at the top concentration. In short, it runs like this:
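Luminescence from CellTiter-Glo, developed 10 min at room temperature, gave viability of MV4-11 cells never exposed to SYK inhibitor. Cells (500/well) had been incubated with compounds for 72 hr under standard culture conditions.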
(In general: In qHTS, concentration-response curves come from the screen itself.)
As for `COc1cc2c(Oc3ccc(NC(=O)C4(C(=O)Nc5ccc(F)cc5)CC4)cc3F)ccnc2cc1OCCCN1CCOCC1`, the Potency entry was “inactive and 2.6 nM (active)”.

Regarding `Oc1ccc2ccccc2c1SSc1c(O)ccc2ccccc12`, the Potency was 5.9 µM (active) and 11.6 µM (active).

Consider `Cc1ccc(S(=O)(=O)Nc2nc3ccccc3nc2Nc2ccc3nsnc3c2)cc1`, for which the Potency is 10.3 µM (active).

`Cc1cc(O)c2c(c1)C(=O)c1cccc(O)c1C2=O`: the “viability (% of control)” value was 87% (inactive).

As to `O=C1N(c2ccccc2)c2ccccc2C1(Cc1ccncc1)Cc1ccncc1`, the “viability (% of control)” value is 94.5% (inactive).

Regarding `O=C(NCCCNc1nc(Nc2cccc(NC(=O)N3CCCC3)c2)ncc1I)c1cccs1`, the Potency is 0.0517 µM (active).

For `NS(=O)(=O)c1cc(Cl)c(Cl)c(S(N)(=O)=O)c1`, the “viability (% of control)” value was 99% (inactive).

Regarding `CCc1cccc2c3c([nH]c12)C(CC)(CC(=O)O)OCC3` (stereo not drawn), the “viability (% of control)” value was 56.3% (inactive).

`CCC(=O)N[C@H]1CC[C@H](C(=O)N(C)c2ccc(-c3nc4ccccc4o3)cc2)C1`: the Potency was 14.8 µM (active).

As for `CC(C)C[C@@H](N)[C@H](O)C(=O)N[C@H](C(=O)N[C@H](C(=O)N[C@@H](CC(=O)O)C(=O)O)C(C)C)C(C)C`, the “viability (% of control)” value is 75% (inactive).

For the compound `CN1CCN(CCCN2c3ccccc3Sc3ccc(C(F)(F)F)cc32)CC1`, the Potency was 11.9 µM (active) and 18.6 µM (active).

With `Cc1c(C(=O)Nc2ccc(N3C[C@@H](C)O[C@@H](C)C3)nc2)cccc1-c1ccc(OC(F)(F)F)cc1`, the Potency entry is “inactive and 16.6 µM (active)”.

Consider `CC(C)Oc1cc(Nc2nc(N[C@@H](C)c3ccc(F)cn3)ncc2Cl)[nH]n1`, for which the Potency is 0.058 µM (active).

On to `CCC(c1ccc(O)cc1)C(CC)c1ccc(O)cc1` (stereo not drawn), for which the Potency was 20.9 µM (active).

In the case of `CC(C(=O)O)c1cccc(C(=O)c2ccccc2)c1` (stereo not drawn), the “viability (% of control)” value is 65.6% (inactive).

Consider `Cc1ccn(-c2ccc(-c3ncco3)cc2)c(=O)c1-c1ccc2nc(N)ncc2c1`, for which the Potency was 1.64 µM (active).

`c1cc(OCCN2CCCCC2)cc(-c2n[nH]c3ccc(-c4ncn[nH]4)cc23)c1`: the Potency was 0.651 µM (active).

In the case of `NC(=O)c1cccc(-c2cc(Nc3ccc(OC(F)(F)F)cc3)ncn2)c1`, the Potency is 10.3 µM (active) and 5.25 µM (active).

As for `O=C(O)C1CCCN(CCC=C(c2ccccc2)c2ccccc2)C1` (stereo not drawn), the “viability (% of control)” value was 70% (inactive).

With `CCC(C)CCCCC(=O)N[C@@H](CCN)C(=O)NC(C(=O)N[C@H](CCN)C(=O)N[C@@H]1CCNC(=O)C([C@@H](C)O)NC(=O)[C@@H](CCN)NC(=O)[C@@H](CCN)NC(=O)[C@@H](CC(C)C)NC(=O)[C@H](Cc2ccccc2)NC(=O)[C@H](CCN)NC1=O)[C@@H](C)O` (stereo partly drawn) ({Octanoyl(6-Me)}-[Dab][ξThr(3R)][dDab][dDab][Dab]F[dL][dDab][dDab][ξThr(3R)]; lactam 4-C), the “viability (% of control)” value is 70.7% (inactive).

On to `Clc1ccc(C(Cn2ccnc2)OCc2c(Cl)cccc2Cl)c(Cl)c1` (stereo not drawn), for which the Potency is 16.8 µM (active) and 8.33 µM (active).

For `Cc1cc(CN2CCN(c3c(Br)cnc4nc(-c5ccc(N6CCN(C)CC6)cc5)[nH]c34)CC2)no1`, the Potency was 0.0231 µM (active).

Consider `COc1c(N2CCNC(C)C2)c(F)cc2c(=O)c(C(=O)O)cn(C3CC3)c12` (stereo not drawn), for which the Potency was 18.6 µM (active).

`CCn1c(-c2nonc2N)nc2cnc(Oc3cccc(NC(=O)c4ccc(OCCN5CCOCC5)cc4)c3)cc21`: the Potency was 517 nM (active) and 934 nM (active).

For `COC(=O)[C@H](CCCN=C(N)N)NS(=O)(=O)c1ccc(C)cc1`, the “viability (% of control)” value is 86% (inactive).

For the compound `COc1ccc2cc(-c3nc(-c4ccc(S(C)=O)cc4)[nH]c3-c3ccncc3)ccc2c1` (stereo not drawn), the Potency is 9.34 µM (active) and 11.6 µM (active).

As to `CN(C)Cc1ccc(-c2nc3cccc4c3n2CCNC4=O)cc1`, the Potency was 16.6 µM (active).

In the case of `CC(C)(C)C(=O)OCOP(=O)(COCCn1cnc2c(N)ncnc21)OCOC(=O)C(C)(C)C`, the Potency is 944 nM (active) and 372 nM (active).

Take `CCS(=O)(=O)c1cccc(-c2cc(C(=O)NC3CCN(C)CC3)c(C)c3[nH]c4ncc(C)cc4c23)c1`: the Potency is 40.4 nM (active) and 59 nM (active).

As to `O=C(Nc1cccc(Cl)c1)Nc1ncc(CCNc2ncnc3ccsc23)s1`, the Potency is 0.0206 µM (active).

On to `COc1ccccc1OCCNCC(O)COc1cccc2[nH]c3ccccc3c12` (stereo not drawn), for which the Potency is 13.3 µM (active).

For `NCCc1ccc(O)c(O)c1`, the Potency is 20.9 µM (active).

For the compound `Cc1ccccc1-n1c(Cn2nc(-c3cccc(O)c3)c3c(N)ncnc32)nc2cccc(C)c2c1=O`, the Potency is 6.61 µM (active).
